The supplement of paper PMC10849652
Targets with a hit are over-represented here; the source holds about 7,900 in all. About 0.6% of all pairs of compound and target were hits. A number with no mark means an inactive call.

Legend:
Assay in all cases: log2 fold change, soluble protein after heating vs DMSO (PISA); higher = thermal stabilisation; K562 cells, 10 uM, 30 min; active = over 0.2 and 3.5 SD of the protein, either way, in both replicates (recomputed)
[1] = compound: CN1CCN(CCOc2cc(OC3CCOCC3)c3c(Nc4c(Cl)ccc5c4OCO5)ncnc3c2)CC1 [saracatinib]
Procedure, shortened: (§1)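 Soluble protein was quantified by TMTpro 16plex LC-MS/MS after channel sums were equalised. It was obtained as the supernatant after 21,000xg for 90 min from pooled aliquots of K562 cells (2×10^6 cells/mL, 10 μM compound, 30 min) heated for 3 min across 48°C-58°C and extracted in PBS with 0.5% NP-40 at 4°C. Thermal stability values are relative to control samples and come from duplicates. They are given as log2 fold changes.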

[2] = compound: CN1CCN(c2nc(C3=C(c4c[nH]c5ccccc45)C(=O)NC3=O)c3ccccc3n2)CC1 [sotrastaurin]
Procedure, shortened: as §1

[3] = compound: CN1CC[C@H](c2c(O)cc(O)c3c(=O)cc(-c4ccccc4Cl)oc23)[C@H](O)C1 [alvocidib]
Procedure, shortened: as §1

[4] = compound: CN1CCc2c(c3ccccc3n2Cc2ccc(C(=O)NO)cc2)C1 [Tubastatin A]
Procedure, shortened: as §1

[5] = compound: CNC(=O)C1=CC=CC=C1NC2=NC(=NC=C2Cl)NC3=C(C=C(C=C3)N4CCOCC4)OC
Procedure, shortened: as §1

[6] = compound: CNC(=O)c1ccc(Nc2ncc(C(F)(F)F)c(NCc3nccnc3N(C)S(C)(=O)=O)n2)cc1 [defactinib]
Procedure, shortened: as §1

[7] = compound: CNCc1ccc(-c2[nH]c3cc(F)cc4c3c2CCNC4=O)cc1 [rucaparib]
Procedure, shortened: as §1

[8] = compound: CNc1nc(-c2ccc3c(N)n[nH]c3c2)cc(N2C[C@@H](C(=O)NC3CCCCC3)CC[C@H]2C)n1
Procedure, shortened: as §1

[9] = compound: COC(=O)N[C@@H](C)CNc1nccc(-c2cn(C(C)C)nc2-c2cc(Cl)cc(NS(C)(=O)=O)c2F)n1 [encorafenib]
Procedure, shortened: as §1

[10] = compound: COC(=O)[C@H](CCSC)NC(=O)C1=C(C=C(C=C1)NC[C@H](CS)N)C2=CC=CC=C2
Procedure, shortened: as §1

Sequence of UniProt Q92828 (Q92828 whole entry, looked up): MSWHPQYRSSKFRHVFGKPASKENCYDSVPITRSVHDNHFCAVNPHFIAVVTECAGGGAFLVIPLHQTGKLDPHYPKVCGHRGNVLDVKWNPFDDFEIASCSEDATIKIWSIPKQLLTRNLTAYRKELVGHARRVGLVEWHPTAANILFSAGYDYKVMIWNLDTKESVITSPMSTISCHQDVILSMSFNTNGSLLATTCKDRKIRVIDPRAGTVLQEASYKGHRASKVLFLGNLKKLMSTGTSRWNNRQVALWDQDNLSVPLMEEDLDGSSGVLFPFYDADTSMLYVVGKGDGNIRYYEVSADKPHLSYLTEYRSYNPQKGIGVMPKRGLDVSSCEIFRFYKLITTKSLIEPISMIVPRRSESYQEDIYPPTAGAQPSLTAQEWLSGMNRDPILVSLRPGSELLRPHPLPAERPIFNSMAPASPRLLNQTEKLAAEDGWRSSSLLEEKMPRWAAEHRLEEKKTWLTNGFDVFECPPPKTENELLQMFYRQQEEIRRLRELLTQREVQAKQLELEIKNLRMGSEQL
Sequence of UniProt Q8N163 (Q8N163 whole entry, looked up): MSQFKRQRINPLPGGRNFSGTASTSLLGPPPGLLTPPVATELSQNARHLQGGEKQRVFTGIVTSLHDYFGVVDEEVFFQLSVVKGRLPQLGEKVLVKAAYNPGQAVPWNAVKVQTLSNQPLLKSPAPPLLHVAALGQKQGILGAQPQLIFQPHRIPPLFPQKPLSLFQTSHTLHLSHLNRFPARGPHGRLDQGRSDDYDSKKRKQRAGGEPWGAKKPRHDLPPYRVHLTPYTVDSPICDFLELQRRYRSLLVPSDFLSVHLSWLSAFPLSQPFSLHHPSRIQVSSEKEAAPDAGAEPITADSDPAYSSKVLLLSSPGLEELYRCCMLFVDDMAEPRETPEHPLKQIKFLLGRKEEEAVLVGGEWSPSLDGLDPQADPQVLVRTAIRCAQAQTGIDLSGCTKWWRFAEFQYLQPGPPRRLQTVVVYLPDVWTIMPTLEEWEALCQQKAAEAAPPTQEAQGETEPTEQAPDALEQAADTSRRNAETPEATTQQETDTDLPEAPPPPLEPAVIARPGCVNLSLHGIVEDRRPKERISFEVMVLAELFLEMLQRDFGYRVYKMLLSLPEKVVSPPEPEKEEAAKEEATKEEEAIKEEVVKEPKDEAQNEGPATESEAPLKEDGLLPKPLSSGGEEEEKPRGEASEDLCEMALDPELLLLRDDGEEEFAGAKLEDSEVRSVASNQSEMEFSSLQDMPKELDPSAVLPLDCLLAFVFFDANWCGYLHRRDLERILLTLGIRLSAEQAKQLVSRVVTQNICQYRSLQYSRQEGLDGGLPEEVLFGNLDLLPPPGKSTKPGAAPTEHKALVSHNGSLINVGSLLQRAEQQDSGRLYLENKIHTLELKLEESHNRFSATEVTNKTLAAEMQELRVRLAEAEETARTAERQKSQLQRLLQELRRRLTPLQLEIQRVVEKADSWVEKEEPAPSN
Sequence of UniProt P10606 (P10606 whole entry, looked up): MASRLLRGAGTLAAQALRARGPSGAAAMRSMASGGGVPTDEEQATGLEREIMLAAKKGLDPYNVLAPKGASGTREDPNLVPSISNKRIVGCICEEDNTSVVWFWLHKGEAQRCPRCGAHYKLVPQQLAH
Sequence of UniProt Q8NHZ8 (Q8NHZ8 whole entry, looked up): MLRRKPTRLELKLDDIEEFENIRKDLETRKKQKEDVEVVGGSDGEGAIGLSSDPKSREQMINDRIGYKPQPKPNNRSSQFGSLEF
Sequence of UniProt Q16740 (Q16740 whole entry, looked up): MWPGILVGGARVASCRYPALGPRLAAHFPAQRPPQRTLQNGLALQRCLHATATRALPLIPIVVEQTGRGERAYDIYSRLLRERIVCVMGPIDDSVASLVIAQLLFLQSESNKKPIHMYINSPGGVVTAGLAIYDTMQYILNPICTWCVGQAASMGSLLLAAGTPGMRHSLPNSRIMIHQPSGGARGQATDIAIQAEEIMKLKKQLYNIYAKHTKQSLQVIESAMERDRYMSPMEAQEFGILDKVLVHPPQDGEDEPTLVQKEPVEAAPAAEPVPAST
Sequence of UniProt Q8IWY9 (Q8IWY9 whole entry, looked up): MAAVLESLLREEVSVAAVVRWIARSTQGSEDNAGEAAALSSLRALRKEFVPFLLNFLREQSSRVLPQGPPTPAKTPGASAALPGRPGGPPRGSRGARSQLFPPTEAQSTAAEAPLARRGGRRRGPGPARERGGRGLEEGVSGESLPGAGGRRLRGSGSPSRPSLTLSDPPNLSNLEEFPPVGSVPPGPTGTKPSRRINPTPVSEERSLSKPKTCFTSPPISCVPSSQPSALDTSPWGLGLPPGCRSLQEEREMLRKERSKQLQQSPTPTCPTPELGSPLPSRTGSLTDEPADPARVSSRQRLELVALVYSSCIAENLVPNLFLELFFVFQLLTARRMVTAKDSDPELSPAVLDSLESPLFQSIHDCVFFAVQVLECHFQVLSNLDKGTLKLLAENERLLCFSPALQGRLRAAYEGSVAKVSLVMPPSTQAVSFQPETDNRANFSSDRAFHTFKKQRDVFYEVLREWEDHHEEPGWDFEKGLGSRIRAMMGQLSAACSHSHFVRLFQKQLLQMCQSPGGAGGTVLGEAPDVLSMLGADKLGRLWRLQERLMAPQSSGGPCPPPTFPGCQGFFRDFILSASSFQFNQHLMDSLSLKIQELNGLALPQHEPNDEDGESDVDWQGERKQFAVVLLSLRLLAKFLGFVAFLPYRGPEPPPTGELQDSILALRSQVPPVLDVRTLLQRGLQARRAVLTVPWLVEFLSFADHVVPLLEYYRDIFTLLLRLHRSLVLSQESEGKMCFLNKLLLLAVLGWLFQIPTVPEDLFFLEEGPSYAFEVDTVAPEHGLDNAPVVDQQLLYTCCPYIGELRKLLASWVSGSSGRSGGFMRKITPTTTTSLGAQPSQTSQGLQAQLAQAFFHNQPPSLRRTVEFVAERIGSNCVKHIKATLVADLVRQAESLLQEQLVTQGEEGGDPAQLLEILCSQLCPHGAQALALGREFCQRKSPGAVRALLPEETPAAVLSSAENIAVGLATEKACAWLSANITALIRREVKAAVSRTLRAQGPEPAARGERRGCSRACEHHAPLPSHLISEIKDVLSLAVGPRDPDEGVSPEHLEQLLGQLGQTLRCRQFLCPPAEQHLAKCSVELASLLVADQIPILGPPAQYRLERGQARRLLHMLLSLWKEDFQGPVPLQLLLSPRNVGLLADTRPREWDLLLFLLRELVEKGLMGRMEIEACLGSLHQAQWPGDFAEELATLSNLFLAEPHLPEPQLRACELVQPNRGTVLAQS
Sequence of UniProt Q96JB5 (Q96JB5 whole entry, looked up): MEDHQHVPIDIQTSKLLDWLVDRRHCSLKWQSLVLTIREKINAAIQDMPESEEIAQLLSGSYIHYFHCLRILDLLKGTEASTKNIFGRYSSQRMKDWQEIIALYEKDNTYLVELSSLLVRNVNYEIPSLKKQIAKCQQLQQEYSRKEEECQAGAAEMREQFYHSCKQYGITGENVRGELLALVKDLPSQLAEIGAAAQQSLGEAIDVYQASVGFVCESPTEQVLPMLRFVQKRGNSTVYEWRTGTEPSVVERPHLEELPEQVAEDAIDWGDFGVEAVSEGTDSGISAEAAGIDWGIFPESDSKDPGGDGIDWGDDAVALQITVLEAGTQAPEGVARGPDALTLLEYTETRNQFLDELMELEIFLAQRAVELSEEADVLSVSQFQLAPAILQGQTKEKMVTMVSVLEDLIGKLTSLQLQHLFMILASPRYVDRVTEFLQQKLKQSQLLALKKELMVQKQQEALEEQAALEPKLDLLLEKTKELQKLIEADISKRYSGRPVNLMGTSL
Sequence of UniProt P51946 (P51946 whole entry, looked up): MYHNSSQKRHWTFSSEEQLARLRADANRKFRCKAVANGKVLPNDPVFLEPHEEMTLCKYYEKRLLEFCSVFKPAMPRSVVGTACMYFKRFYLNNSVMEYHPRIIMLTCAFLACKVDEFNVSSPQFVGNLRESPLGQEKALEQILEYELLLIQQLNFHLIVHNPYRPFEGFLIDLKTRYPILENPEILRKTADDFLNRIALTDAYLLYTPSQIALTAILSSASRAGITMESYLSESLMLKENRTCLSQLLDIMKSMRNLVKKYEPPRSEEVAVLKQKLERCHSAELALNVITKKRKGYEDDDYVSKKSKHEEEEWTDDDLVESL
Sequence of UniProt P83916 (P83916 whole entry, looked up): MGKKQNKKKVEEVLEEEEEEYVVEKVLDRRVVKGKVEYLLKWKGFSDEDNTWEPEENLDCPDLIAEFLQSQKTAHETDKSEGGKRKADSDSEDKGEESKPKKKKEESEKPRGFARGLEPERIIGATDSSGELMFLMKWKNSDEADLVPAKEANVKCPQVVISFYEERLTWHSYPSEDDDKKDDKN
Sequence of UniProt O95319 (O95319 whole entry, looked up): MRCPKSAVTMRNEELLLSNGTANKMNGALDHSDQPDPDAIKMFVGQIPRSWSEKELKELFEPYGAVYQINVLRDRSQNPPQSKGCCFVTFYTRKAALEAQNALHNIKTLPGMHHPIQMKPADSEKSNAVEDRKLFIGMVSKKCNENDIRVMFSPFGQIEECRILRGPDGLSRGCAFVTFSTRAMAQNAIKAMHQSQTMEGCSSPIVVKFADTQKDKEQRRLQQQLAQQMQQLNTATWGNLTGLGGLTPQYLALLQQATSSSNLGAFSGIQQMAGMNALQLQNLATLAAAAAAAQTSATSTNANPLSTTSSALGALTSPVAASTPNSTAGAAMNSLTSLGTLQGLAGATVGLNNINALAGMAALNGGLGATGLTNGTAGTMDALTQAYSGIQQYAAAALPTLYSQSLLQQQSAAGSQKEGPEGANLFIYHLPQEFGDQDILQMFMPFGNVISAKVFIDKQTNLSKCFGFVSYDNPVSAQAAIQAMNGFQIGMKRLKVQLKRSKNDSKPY
Sequence of UniProt P67870 (P67870 whole entry, looked up): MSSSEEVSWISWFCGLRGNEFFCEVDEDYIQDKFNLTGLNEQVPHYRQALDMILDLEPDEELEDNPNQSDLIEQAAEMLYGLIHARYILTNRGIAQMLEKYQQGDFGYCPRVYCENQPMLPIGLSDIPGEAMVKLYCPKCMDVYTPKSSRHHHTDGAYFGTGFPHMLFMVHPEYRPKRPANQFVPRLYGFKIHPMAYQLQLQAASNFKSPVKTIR

Target | log2 fold change [1] | log2 fold change [2] | log2 fold change [3] | log2 fold change [4] | log2 fold change [5] | log2 fold change [6] | log2 fold change [7] | log2 fold change [8] | log2 fold change [9] | log2 fold change [10]
CDAN1 (UniProt Q8IWY9) | -0.012 | -0.03 | -0.019 | 0.009 | -0.029 | 0.024 | 0.085 | -0.006 | 0.005 | 0.112
CSNK2B (UniProt P67870) | 0.074 | 0.036 | -0.035 | 0.021 | 0.246 | -0.09 | -0.116 | -0.031 | 0.024 | 0.038
COX5B (UniProt P10606) | -0.076 | 0.113 | -0.018 | 0.052 | 0 | -0.046 | -0.01 | 0.024 | -0.033 | 0.006
CBX1 (UniProt P83916) | 0.073 | -0.037 | -0.026 | 0.035 | -0.018 | -0.143 | -0.01 | -0.02 | -0.043 | 0
CNOT2 (UniProt Q9NZN8) | -0.044 | 0.007 | -0.071 | -0.005 | -0.006 | -0.024 | 0.052 | 0 | 0.012 | -0.021
CELF2 isoform 3 (UniProt O95319) | -0.011 | 0.076 | 0.036 | -0.102 | -0.034 | 0.098 | 0.125 | -0.099 | -0.041 | -0.032
CLPP (UniProt Q16740) | 0 | 0.009 | -0.011 | 0.067 | 0.054 | -0.017 | 0.026 | -0.028 | -0.077 | -0.038
CPT1A (UniProt P50416) | 0.021 | 0.075 | 0.578 (active) | 0.142 | 0.161 | -0.087 | 0.054 | 0.148 | 0.069 | -0.04
CPSF1 (UniProt Q10570) | 0.024 | -0.01 | 0.045 | -0.02 | -0.05 | 0.038 | 0.018 | -0.061 | -0.048 | -0.032
CRLF3 (UniProt Q8IUI8) | -0.209 | -0.124 | -0.161 | 0.054 | 0.051 | -0.076 | 0.026 | 0.036 | 0.074 | -0.013
CFAP36 isoform 2 (UniProt Q96G28) | -0.01 | -0.023 | -0.132 | 0.116 | 0.1 | 0.13 | 0.064 | -0.058 | 0.053 | 0.05
CHCHD1 (UniProt Q96BP2) | -0.069 | 0.059 | 0.009 | -0.025 | 0.132 | 0.017 | 0.114 | 0.04 | -0.037 | -0.024
CHEK1 (UniProt O14757) | 0 | -0.271 (active) | -0.041 | 0.09 | -0.32 (active) | -0.031 | -0.071 | 0.003 | 0.043 | 0
CDC26 (UniProt Q8NHZ8) | 0.032 | -0.022 | 0.026 | 0 | -0.032 | -0.11 | 0.112 | -0.013 | -0.051 | -0.234
COQ7 (UniProt Q99807) | 0.024 | 0.055 | 0.009 | -0.009 | 0.043 | 0.03 | -0.062 | -0.028 | -0.058 | 0.059
CAMSAP1 isoform 3 (UniProt Q5T5Y3) | -0.084 | -0.175 | -0.027 | 0.071 | -0.191 | 0.051 | 0.048 | -0.071 | 0.065 | 0.017
CAD (UniProt P27708) | -0.112 | 0.022 | 0.076 | -0.044 | -0.211 | 0.097 | 0.132 | 0.052 | 0.052 | -0.051
CMTR1 (UniProt Q8N1G2) | 0.009 | 0.018 | -0.053 | -0.052 | 0.045 | -0.026 | 0.003 | 0.099 | 0.06 | -0.091
CNTN4 (UniProt Q8IWV2) | -0.026 | -0.033 | -0.065 | 0.256 | -0.225 | -0.06 | -0.01 | -0.016 | -0.082 | 0.004
C4orf33 (UniProt Q8N1A6) | -0.027 | -0.091 | -0.07 | -0.024 | 0.048 | -0.071 | 0.091 | 0.013 | -0.076 | 0.042
CSNK2A2 (UniProt P19784) | 0.029 | 0.024 | -0.041 | -0.042 | 0.214 | -0.067 | -0.123 | -0.017 | -0.039 | -0.052
CSK (UniProt P41240) | -0.01 | -0.069 | -0.102 | 0.048 | 0.097 | -0.105 | -0.008 | 0.007 | 0.013 | -0.048
CDK5RAP3 isoform 4 (UniProt Q96JB5) | -0.009 | -0.099 | -0.066 | 0.024 | 0.035 | -0.045 | -0.029 | 0.002 | 0.033 | -0.043
CCNH (UniProt P51946) | 0.094 | -0.019 | -0.014 | -0.001 | -0.037 | -0.037 | 0.036 | -0.044 | -0.031 | 0.033
COX6B1 (UniProt P14854) | 0.024 | -0.012 | 0.039 | -0.069 | 0.015 | -0.023 | 0.022 | -0.061 | -0.043 | 0.008
CORO2A (UniProt Q92828) | 0.016 | 0.015 | -0.021 | -0.055 | 0.053 | -0.015 | -0.266 | -0.097 | 0.21 | -0.028
CDK8 (UniProt P49336) | -0.006 | 0.074 | 0.66 (active) | -0.1 | 0.053 | -0.059 | 0.192 | 0.018 | -0.002 | 0.064
CCAR2 isoform 2 (UniProt Q8N163) | -0.102 | -0.231 | -0.254 | 0.122 | -0.083 | -0.42 (active) | -0.106 | 0.031 | -0.011 | 0
CASP3 (UniProt P42574) | 0.107 | 0.048 | 0.005 | 0.066 | -0.024 | -0.002 | -0.062 | 0.001 | -0.014 | -0.004
C4A (UniProt P0C0L4) | 0.108 | 0.268 | 0.052 | -0.039 | -0.021 | 0.072 | -0.075 | -0.188 | -0.047 | -0.039
